The values that follow come from PubChem BioAssay (NCI).

The panel holds about 83,000 compounds, 20% with a hit somewhere; the sample as a whole holds those more often.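 96-well plates, one dose, 48 hours. Percent growth reported; active if below 10.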 Unmarked numbers belong to inactive results.

The subject of the first test is SNB-75 CNS. In words: NCI-60 one-dose screen, 48 h (100 = growth as untreated, 0 = no growth, -100 = all killed). Conditions: 10 µM unless noted.
As for `CC(=O)c1cccc(NS(=O)(=O)c2ccc(C)cc2)c1`, the growth was 61.9%.

With `CCCNS(=O)(=O)c1ccc(Cl)cc1`, the growth is 93.4%.

Consider `COc1nc(Nc2cccc(C(F)(F)F)c2)nc(OC)n1`, for which the growth was 84.3%.

Take `COC1OC(C(COC(C)=O)OC(C)=O)C(OC(C)=O)C(OC(C)=O)C1OC(C)=O` (stereo not drawn): the growth is 97.6%.

In the case of `NC(=O)c1cc2c3ccccc3ccn2c1-c1ccccc1`, the growth was 59.9%.

Consider `Clc1ccc(/C=C/c2ccccn2)cc1`, for which the growth is 72.5%.

With `CC(=O)c1cccc(N(C)S(=O)(=O)c2ccc(C)cc2)c1`, the growth was 81.6%.

As to `Cc1onc(-c2c(F)cccc2Cl)c1-c1ncc(-c2ccc(Br)cc2)o1`, the growth is 65.8%.

On to `O=S(=O)(O)C(C(I)I)S(=O)(=O)O`, for which the growth is 98.3%.

As to `Clc1ccc(-c2noc(/C=C\c3ccccc3)n2)cc1`, the growth is 103%.

Take `BrCc1cccc(C[P+](c2ccccc2)(c2ccccc2)c2ccccc2)c1`: the growth was 47.6%.

For `CCCC(OC(C)=O)c1ccc2c(c1)OCO2` (stereo not drawn), the growth is 96.9%.

Consider `CC(=O)Nc1ccc(C(=O)c2ccc(S(=O)(=O)Nc3ccccc3)cc2)cc1`, for which the growth was 78.1%.

With `O=C1NC(=O)/C(=C\c2ccncc2)N1`, the growth was 92%.

For a further test, the system named is U251 CNS. Described as above. Conditions: 10 µM unless noted.
For `Cn1/c(=N\N=C\c2ccccc2OCCO)sc2ccccc21`, the growth is 100%.

Turning to `C=C1C(=O)C2CCC1C2` (stereo not drawn), the growth is 109%.

As to `CC(C)C(C)(C)C(=O)C(C)(C)C(C)(C)C`, the growth was 92.9%.

As for `Cc1ccc(OC(=O)c2ccccc2)cc1`, the growth is 94.8%.

Regarding `CCOC(=O)c1cc(Cl)c(O)c(Cl)c1`, the growth is 104%.

Take `Cc1ccc(Cc2ccc(C)cc2)cc1`: the growth is 101%.

Regarding `NCCCN1CCCC1=O`, the growth was 108%.

With `CCCCCCCCCCCCCCCCCCSC(=N)N`, the growth was 72.3%.

Take `C=C1C(=O)C2CCN1CC2`: the growth was 100%.

As for `Cc1ccc[n+](CCC(N)=O)c1`, the growth was 87.4%.

In the case of `N#CC1(O)CCCCC1`, the growth was 94.7%.

As for `CCOC(=O)CO`, the growth was 110%.

With `CCOC(=O)N[C@H]1CCc2cc(OC)c(OC)c(OC)c2-c2ccc(SC)c(=O)cc21`, the growth is 17.1%.

With `CC1CCC(C)(C)c2ccccc21` (stereo not drawn), the growth is 99.2%.

On to `O=C1C=Cc2ccccc2/C1=C/c1[nH]c(=O)[nH]c1O`, for which the growth is 29.3%.

Take `CCN(CC)CCCC(C)NC(=S)N/N=C(\C)c1ccccn1` (stereo not drawn): the growth was 37.2%.

As for `Cn1c(=O)c2[nH]c(CC(=O)O)nc2n(C)c1=O`, the growth was 103%.

Take `Cc1ccc(/C=N/NC(N)=S)s1`: the growth is 102%.

Regarding `CCNC(=O)Oc1ccc[nH]c1=O`, the growth is 104%.

In the case of `Cc1cccc(C)c1NC(=S)/N=C\c1c(O)[nH]c(=O)[nH]c1=O`, the growth was 96.8%.

Regarding `Cc1ccc(C)c(CCO)c1`, the growth is 90.6%.

For `O=C(OCC1CCCO1)c1ccc([N+](=O)[O-])cc1` (stereo not drawn), the growth was 91.7%.

As to `CC(=O)c1cccc(NS(=O)(=O)c2ccc(C)cc2)c1`, the growth was 61.2%.

`CCCNS(=O)(=O)c1ccc(Cl)cc1`: the growth is 99.3%.

As to `COc1nc(Nc2cccc(C(F)(F)F)c2)nc(OC)n1`, the growth was 89.4%.

As to `COC1OC(C(COC(C)=O)OC(C)=O)C(OC(C)=O)C(OC(C)=O)C1OC(C)=O` (stereo not drawn), the growth is 101%.

Regarding `NC(=O)c1cc2c3ccccc3ccn2c1-c1ccccc1`, the growth is 16.1%.

With `Clc1ccc(/C=C/c2ccccn2)cc1`, the growth was 81.1%.

For `CC(=O)c1cccc(N(C)S(=O)(=O)c2ccc(C)cc2)c1`, the growth is 87.4%.

On to `Cc1onc(-c2c(F)cccc2Cl)c1-c1ncc(-c2ccc(Br)cc2)o1`, for which the growth is 39.6%.

As to `O=S(=O)(O)C(C(I)I)S(=O)(=O)O`, the growth was 96.3%.

As for `Clc1ccc(-c2noc(/C=C\c3ccccc3)n2)cc1`, the growth is 91.2%.

Take `BrCc1cccc(C[P+](c2ccccc2)(c2ccccc2)c2ccccc2)c1`: the growth is 19.4%.

As to `CCCC(OC(C)=O)c1ccc2c(c1)OCO2` (stereo not drawn), the growth is 96%.

Regarding `CC(=O)Nc1ccc(C(=O)c2ccc(S(=O)(=O)Nc3ccccc3)cc2)cc1`, the growth was 91.9%.

In the case of `O=C1NC(=O)/C(=C\c2ccncc2)N1`, the growth is 100%.

In the next test the test system is PC-3 prostate. The test is described as above. Conditions: 10 µM unless noted.
As for `Cn1/c(=N\N=C\c2ccccc2OCCO)sc2ccccc21`, the growth was 76.5%.

As to `C=C1C(=O)C2CCC1C2` (stereo not drawn), the growth is 105%.

For `CC(C)C(C)(C)C(=O)C(C)(C)C(C)(C)C`, the growth is 98.8%.

Consider `Cc1ccc(OC(=O)c2ccccc2)cc1`, for which the growth was 105%.

Take `CCOC(=O)c1cc(Cl)c(O)c(Cl)c1`: the growth was 101%.

On to `C[n+]1cc2cc3c(cc2c2ccccc21)OCO3`, for which the growth was 51.6%.

For `Cc1ccc(Cc2ccc(C)cc2)cc1`, the growth is 100%.

For the compound `NCCCN1CCCC1=O`, the growth is 96.9%.

Take `CCCCCCCCCCCCCCCCCCSC(=N)N`: the growth was 65%.

With `C=C1C(=O)C2CCN1CC2`, the growth is 101%.

For `Cc1ccc[n+](CCC(N)=O)c1`, the growth is 86.1%.

With `N#CC1(O)CCCCC1`, the growth was 95.2%.

With `CCOC(=O)N[C@H]1CCc2cc(OC)c(OC)c(OC)c2-c2ccc(SC)c(=O)cc21`, the growth is 27.7%.

As to `CC1CCC(C)(C)c2ccccc21` (stereo not drawn), the growth is 93.5%.

`O=C1C=Cc2ccccc2/C1=C/c1[nH]c(=O)[nH]c1O`: the growth is 27.4%.

For the compound `CCN(CC)CCCC(C)NC(=S)N/N=C(\C)c1ccccn1` (stereo not drawn), the growth was 41.1%.

For `Cn1c(=O)c2[nH]c(CC(=O)O)nc2n(C)c1=O`, the growth is 96.8%.

On to `Cc1cccc(C)c1NC(=S)/N=C\c1c(O)[nH]c(=O)[nH]c1=O`, for which the growth is 96%.

Regarding `Cc1ccc(C)c(CCO)c1`, the growth is 95.5%.

In the case of `O=C(OCC1CCCO1)c1ccc([N+](=O)[O-])cc1` (stereo not drawn), the growth was 88.4%.

Regarding `CC(=O)c1cccc(NS(=O)(=O)c2ccc(C)cc2)c1`, the growth was 78.9%.

With `CCCNS(=O)(=O)c1ccc(Cl)cc1`, the growth was 92.9%.

For the compound `COC1OC(C(COC(C)=O)OC(C)=O)C(OC(C)=O)C(OC(C)=O)C1OC(C)=O` (stereo not drawn), the growth is 107%.

Consider `NC(=O)c1cc2c3ccccc3ccn2c1-c1ccccc1`, for which the growth is 37.3%.

For the compound `Clc1ccc(/C=C/c2ccccn2)cc1`, the growth was 81.4%.

For the compound `CC(=O)c1cccc(N(C)S(=O)(=O)c2ccc(C)cc2)c1`, the growth was 85.2%.

Regarding `Cc1onc(-c2c(F)cccc2Cl)c1-c1ncc(-c2ccc(Br)cc2)o1`, the growth is 41%.

As to `O=S(=O)(O)C(C(I)I)S(=O)(=O)O`, the growth is 95.7%.

As for `Clc1ccc(-c2noc(/C=C\c3ccccc3)n2)cc1`, the growth is 102%.

`BrCc1cccc(C[P+](c2ccccc2)(c2ccccc2)c2ccccc2)c1`: the growth was 23.2%.

Regarding `CCCC(OC(C)=O)c1ccc2c(c1)OCO2` (stereo not drawn), the growth is 102%.

For `CC(=O)Nc1ccc(C(=O)c2ccc(S(=O)(=O)Nc3ccccc3)cc2)cc1`, the growth is 87.2%.

As for `O=C1NC(=O)/C(=C\c2ccncc2)N1`, the growth was 96.3%.
